14 compounds from PubChem BioAssay (NCATS) can be followed below.

Records with an inconclusive call do not appear. A call without a number means that no potency is given here. Active and inactive are the calls of the source. Calls follow the shape of the dose curve; as a rule, active = well fitted cell-killing curve with a large enough effect; inconclusive = small, poorly fitted or top-dose-only effect, or effect the other way; inactive = flat fitted curve, though single readings scatter.
Potency is read from the fitted curve at half-maximal effect.

For the test, the system named is CASKI. Put plainly: Primary qHTS to identify gynecologic anti-cancer compounds using libraries of approved drugs and bioactive compounds (AID 1345084). Also: nearly all actives have a fitted effect of over 55% in size. To be noted: Gynecologic cancer cell panel viability, ATPlite luminescence, 48 h; series mostly up to 57.5 µM. The method in brief:
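Cells, 1,000 per well, plated 16 h, then exposed 48 h at 37 C to compounds. Viability by ATPlite luminescence after 15 min at room temperature.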
Background: Quantitative high-throughput screening tests each substance at several concentrations.
For `C=CC(=O)Nc1cc2c(Nc3ccc(F)c(Cl)c3)ncnc2cc1OCCCN1CCOCC1`, the Potency was 8.91 µM (active).

With `COC(=O)c1ccc2c(C(=Nc3ccc(N(C)C(=O)CN4CCN(C)CC4)cc3)c3ccccc3)c(O)[nH]c2c1`, the Potency result was “inactive”.

Turning to `Cc1ccc(C(=O)Nc2ccc(CN3CCN(C)CC3)c(C(F)(F)F)c2)cc1C#Cc1cnc2cccnn12`, the Potency is 14.1 µM (active).

Regarding `COc1cccc(-c2ccc(NC(=O)C3=C(C(=O)O)CCC3)c(F)c2)c1`, the Potency result was “inactive”.

`CCNC(=O)Nc1ccc2ncc(Nc3ccc(C)cc3)nc2n1`: the Potency entry was “inactive”.

Take `COc1cc2c(Oc3ccc(-c4cnc(Nc5ccc(F)cc5)n(C)c4=O)cc3F)ccnc2cc1OCCCN1CCOCC1`: the Potency entry is “inactive”.

Turning to `Nc1ncnc2c1c(-c1cnc3[nH]ccc3c1)nn2C1CCCC1`, the Potency is 11.2 µM (active).

For `COC(=O)C1=C(C)NC(C)=C(C(=O)OCCN2CCN(C(c3ccccc3)c3ccccc3)CC2)C1c1cccc([N+](=O)[O-])c1` (centres undefined), the Potency entry is “inactive”.

Turning to `CC1(O)CC(c2nc(-c3ccc4ccc(-c5ccccc5)nc4c3)c3c(N)nccn23)C1` (centres undefined), the Potency result was “inactive”.

On to `CC(=O)Nc1sc2c(c1-c1nc3ccccc3s1)CNC2`, for which the Potency entry was “inactive”.

Regarding `Cc1cn(-c2cc(NC(=O)c3ccc(C)c(Nc4nccc(-c5cccnc5)n4)c3)cc(C(F)(F)F)c2)cn1`, the Potency entry was “inactive”.

In the case of `O=C(c1ccc(Nc2nccc(-c3cc4ccccc4s3)n2)cc1)N1CCC(N2CCCC2)CC1`, the Potency entry was “inactive”.

On to `CC(=O)c1c(C)c2cnc(Nc3ccc(N4CCNCC4)cn3)nc2n(C2CCCC2)c1=O`, for which the activity change, negative = cytotoxicity is 12% [at 6.55 µM] (inactive).

For `Cc1nc(N)ncc1-c1nc(N2CCOCC2)c2sc(C(C)(C)O)cc2n1`, the Potency is 0.501 µM (active).
